GALR2 blocker – GALR2 antagonists in receptor-expressing cells, primary screen | antagonist mode | inhibition, % at 4 µM | 140,000 tested, 0.39% active; in the data active means inhibition above about 27%;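 further: cells stimulated with galanin 1-16 at roughly its EC80; 0% = agonist challenge control and 100% = basal control without agonist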
S1P2 ag – S1P2 receptor agonists, primary screen, cell-based. S1P2-expressing cell line, agonist reporter read-out. activation, % at 4.5 µM. 97,000 tested, 0.46% active. Sphingosine 1-phosphate receptor 2 (Homo sapiens), O95136; in the data active means activation above about 16%;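 further: 0% = vehicle low control and 100% = maximal reference agonist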
Target sequence (O95136 whole entry, looked up): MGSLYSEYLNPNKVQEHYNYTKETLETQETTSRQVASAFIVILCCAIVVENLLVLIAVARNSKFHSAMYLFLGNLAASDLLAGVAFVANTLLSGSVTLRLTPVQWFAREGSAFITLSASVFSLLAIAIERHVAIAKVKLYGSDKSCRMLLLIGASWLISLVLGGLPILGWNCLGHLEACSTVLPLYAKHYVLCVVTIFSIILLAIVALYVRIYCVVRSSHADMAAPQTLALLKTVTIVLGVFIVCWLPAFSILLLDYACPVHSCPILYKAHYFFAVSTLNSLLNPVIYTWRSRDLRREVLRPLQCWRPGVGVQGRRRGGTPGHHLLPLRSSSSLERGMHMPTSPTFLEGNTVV
GALR2 ag – GALR2 receptor agonists, primary screen, cell-based; GALR2-expressing cells, agonist activation read-out; activation, % (no concentration beside the values); 140,000 tested, 0.48% active; AID 803, 2007; in the data active means activation above about 5%, passing the limit was not always enough;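 further: 0% = vehicle buffer wells and 100% = reference agonist at full effect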
MRP-1 activ – H69AR viability gain despite doxorubicin, primary screen, MRP-1 activator project, H69AR cells, CellTiter-Glo. viability rescue. viability increase, % at 10 µM. 140,000 tested, 0.61% active;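 active means viability gain under doxorubicin at or above a set limit, the compound median plus 3 SD, cut at about 4.7% in these data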;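 further: MRP-1 overexpressing cells given doxorubicin 25 µM after compound pretreatment; 18-22 h compound pretreatment then 72 h with doxorubicin before readout; 0% = doxorubicin-only wells and 100% = vehicle-treated cells without doxorubicin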
S1P2 blocker – human S1P2 receptor antagonists, primary screen, cell-based; cell-based S1P2 antagonist assay, inhibition at 5 uM; AID 736, 2007; inhibition, % at 5 µM; 97,000 tested, 0.21% active; Sphingosine 1-phosphate receptor 2 (Homo sapiens), O95136; in the data active means inhibition above about 45%;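 further: CRE beta-lactamase reporter cells expressing human S1P2 stimulated with S1P; 0% = agonist at EC80 alone and 100% = agonist plus reference antagonist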
MRP resist rev – reversal of MRP1-mediated doxorubicin resistance, primary screen, H69AR cells, doxorubicin co-treatment. H69AR cells + 2 uM doxorubicin, CellTiter-Glo, 72 h. differential viability (reversal), % at 10 µM. 85,000 tested, 0.04% active;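 active means viability drop by adding the cancer drug above about 55%, with treated viability meeting a 40% cutoff, limit read from the data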;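 further: viability without doxorubicin minus viability with 2 µM doxorubicin for each compound; larger differential means the compound sensitizes cells more to doxorubicin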
Numbers without * were called inactive; . = no result given. Sampled rows, rich in hits. Any-hit rate of the full collection: about 1.8%.

SMILES | GALR2 blocker | S1P2 ag | GALR2 ag | MRP-1 activ | S1P2 blocker | MRP resist rev
CC(=O)Nc1ccc(-c2nnc(SCC(=O)c3ccc4c(c3)Cc3ccccc3-4)n2C)cc1 | -31.2 | -4.2 | 4.9* | -1.9 | -8.7 | .
CSc1nc2n(n1)C(c1cc(Br)ccc1F)C(C(=O)N(C)C)=C(C)N2 (stereo not drawn) | 1.6 | -1.1 | -0.4 | -1.9 | 5.3 | 7.5
CCN(CC)C(=O)c1sc(NC(=O)c2ccncc2)c(C(=O)OC)c1C | -1.5 | . | 0.5 | -1.9 | . | .
CC(C)(C)NC(=O)C(c1ccco1)N(C(=O)Cn1nnc(-c2ccc(F)cc2)n1)c1ccccc1F (stereo not drawn) | -6.7 | 18.6* | -0.6 | 0.4 | -1.0 | 10.1
Cc1cc(/C=C2/SC(=S)N(c3cccc(Cl)c3)C2=O)c(C)n1-c1cccnc1 | 12.1 | -5.9 | -2.1 | . | 73.5* | .
Cc1cc(NC(=O)CSc2nc(C(C)C)nc3c2c(=O)n(C)c(=O)n3C)no1 | 6.0 | 1.1 | -2.1 | -1.1 | -16.4 | -0.5
O=C(CSc1n[nH]c(-c2ccccc2)n1)c1ccccc1 | -1.7 | -3.1 | -2.3 | -2.1 | -10.0 | 4.3
N#Cc1nc(-c2ccccc2F)oc1NCCc1ccccc1 | 1.7 | -1.6 | -0.4 | 1.4 | 10.6 | 21.1
Fc1ccc(-n2nnnc2-c2cnc(-c3cccs3)nc2C(F)(F)F)cc1 | 10.5 | -10.9 | -1.2 | 5.1* | 76.1* | .
c1ccc(OCCSc2nnnn2-c2ccccc2)cc1 | 11.1 | 61.8* | -1.4 | -0.1 | 14.3 | 16.1
COc1ccccc1N=c1oc2cc(O)ccc2cc1C(=O)NCC1CCCO1 (stereo not drawn) | -15.4 | 16.0 | 29.0* | -1.2 | -15.6 | -1.0
COc1ccc(NS(=O)(=O)c2ccc3oc(SC4CCOC4=O)nc3c2)cc1 (stereo not drawn) | -1.9 | -7.5 | 1.8 | 7.4* | -20.0 | 10.8
C=CCOc1ccc(CNc2nn[nH]n2)cc1OC | 1.8 | 0.1 | -1.4 | -1.9 | -4.8 | .
Nc1ccc(C(=O)OCC(=O)N2c3ccccc3Sc3ccccc32)cc1[N+](=O)[O-] | -2.5 | . | -1.2 | 8.7* | . | .
COC(=O)c1cscc1NC(C)=O | 8.9 | -3.9 | -1.2 | 0.3 | 2.6 | .
CCn1c(CNC(=O)COc2ccc(C(C)C)cc2)nnc1SCC(=O)Nc1ccccc1C(C)C | -5.3 | -4.4 | -1.0 | 6.2* | 14.4 | .
CCCc1cc(-c2nc(-c3ccc(Br)cc3)cs2)ccn1 | 2.0 | . | -0.5 | 5.0* | . | .
CC(Oc1ccc(Cl)cc1Cl)C(=O)NC1CCSC1=O (stereo not drawn) | 0.2 | -6.8 | -3.8 | 12.5* | -16.6 | -8.7
CCOC(=O)c1c(NC(=O)OC)sc(C(=O)N(CC)CC)c1C | -5.4 | -3.5 | -0.8 | 0.8 | -15.5 | 76.3*
CCOC(=O)c1sc(Nc2nc3cc4c(cc3s2)OCO4)cc1C | -3.3 | . | -1.1 | 4.7* | . | .
COc1ccc(-c2oc(NC(=O)CSc3ncn[nH]3)c(C#N)c2-c2ccc(OC)cc2)cc1 | 3.2 | -8.7 | -3.6 | -1.8 | 1.1 | -46.8
COc1cc2c(cc1OC)C1=C(C#N)CCC(=NC(=O)c3ccc(Cl)cc3)N1CC2 | -15.4 | 55.1* | 0.5 | -4.0 | -14.2 | .
Cc1cccc(N=c2oc3cc(O)ccc3cc2C(N)=O)c1 | -28.1 | 29.8* | 66.1* | -6.2 | -43.4 | -2.4
CCC(C)[C@H](NC(=O)OC(C)(C)C)C(=O)N/N=C/c1ccc2nccnc2c1 (stereo partly drawn) | -8.9 | 5.7 | -0.2 | -1.4 | -49.7 | 3.5
O=C(CCCn1c(=S)[nH]c2cc3c(cc2c1=O)OCO3)N1CCN(c2ccccc2F)CC1 | 13.3 | 31.5* | -3.0 | 1.8 | -1.5 | 8.7
SMILES | GALR2 blocker | S1P2 ag | GALR2 ag | MRP-1 activ | S1P2 blocker | MRP resist rev
O=C(Nc1ccc(C2CC2(Cl)Cl)cc1)c1ccccc1Br (stereo not drawn) | 4.1 | . | -1.6 | 11.4* | . | .
CCn1c(CNC(=O)COc2ccc(C(C)C)cc2)nnc1SCC(=O)Nc1ccccc1F | -9.1 | -1.0 | -1.8 | -0.3 | -6.2 | .
O=C(NCC1(c2ccccc2)CCCC1)C(=O)NCC1(c2ccccc2)CCCC1 | 4.7 | 0.0 | -0.2 | 1.0 | -11.7 | 10.2
Cc1cc(C)c2nc(NC(=O)c3ccc4c(=O)n5c(nc4c3)CCCCC5)sc2c1 | 4.4 | . | -1.1 | -1.9 | . | .
Cn1c(SCC#N)nnc1-c1cccnc1 | 1.4 | . | -0.6 | -0.6 | . | .
CCSc1nnc(NC(=O)C(C)(C(F)(F)F)C(F)(F)F)s1 | 4.9 | -11.3 | -2.2 | 0.4 | 7.1 | 3.5

Screening results (PubChem)
